Assay [1] can be described thus: inhibitors of CD8+ T cell-vesicle binding, pilot screen, LFA-1/ICAM-1 modulator project, MLPCN validation set, flow cytometry (AID 2523;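 active = response below a set limit, under 55% cells CD8-positive and vesicle-bound, and CD8 cells' 90th-percentile brightness under 279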;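 for vesicle binding response: mean PE anti-B7-1 fluorescence of CD8+ cells relative to row control; 100% = QL9-loaded vesicles with DMSO vehicle in the same plate row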). The settings on record: 2C mouse CD8+ T cells, at 7 µM, stronger effect = lower value; double positive events: measured here: CD8+/vesicle+ event percentage.
Assay [2] addresses Integrin beta-1 (Homo sapiens) + Integrin alpha-4 (Homo sapiens) (UniProt P13612+P05556). Briefly: inhibition of HUTS-21 binding to VLA-4, pilot screen, VLA-4 allosteric modulator project, U937 cells, HUTS-21 mAb, flow cytometry, validation set (AID 2674;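 active = inhibition above 50%, about 3 SD of the validation set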;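 note: antibody binding induced by the VLA-4 ligand LDV present at three times its Kd; 0% = LDV ligand with antibody and no compound and 100% = antibody without LDV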). The following applies: HUTS-21 LIBS mAb binding, at 6.7 µM, stronger effect = higher value, binding induced by LDV ligand.
Assay [3] is described as follows: superoxide lowering in aged yeast cells, pilot screen, validation compound set (AID 2706;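 active = superoxide response below 65% of plate, a cut near 3 SD across the whole screen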;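 note: yeast exposed to compound for one week at 30 degrees C before staining; 100% = mean of all compound wells on the same plate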). The following applies: S. cerevisiae aging, superoxide DHE fluorescence; at 10 µM, stronger effect = lower value.
Assay [4] addresses Beta-adrenergic receptor kinase 1 (Homo sapiens) (UniProt P25098). The assay is described as follows: GRK2 binders displacing RNA aptamer, biochemical, validation, human GRK2, bead flow cytometry (AID 488806;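 active = aptamer binding inhibition above 30%, about 3 SD of noise from non-fluorescent compounds; inactive = inhibition at or below 30%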). The following applies: bead-bound GRK2, FAM-aptamer displacement, at 10 µM, stronger effect = higher value.
Assay [5] deals with AP-2 complex subunit beta (Homo sapiens) (UniProt P63010). The assay is described as follows: inhibitors of arrestin peptide binding to AP2, pilot screen, biochemical, validation set, GST-AP2 beads, flow cytometry (AID 504541;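 active = inhibition above 54%, about 3 SD of non-fluorescent compounds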;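 note: AP2 carries R879A mutation and is captured from E. coli lysate; bead-bound FITC arrestin peptide fluorescence measuring arrestin peptide binding to AP2; 0% = DMSO wells and 100% = excess unlabeled arrestin peptide control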). The following applies: FITC arrestin peptide, at 10 µM, stronger effect = higher value, AP2 beta2 appendage fragment, R879A mutant.
Assay [6] is described as follows: yeast V-ATPase proton transport modulators, S. cerevisiae, pHLuorin, HTS validation (AID 504600; in the data active = response above about 15%;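 note: plate controls were DMSO for no effect and reference compound for full effect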). The following applies: S. cerevisiae pHLuorin cytosolic pH, at 10 µM, stronger effect = higher value.
Assay [7] deals with anti-desmoglein-3 scFv antibody binding to human DSG3. The assay is described as follows: inhibitors of anti-DSG3 scFv binding to DSG3, pilot screen, biochemical, validation compound set, bead-based, flow cytometry (AID 588368;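 active = binding below the plate cutoff, the plate median minus 3 SD, with a reading above zero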;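 note: signal is the median channel fluorescence of bead-bound GFP antibody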). The following applies: Protein G beads, DSG3-Fc, scFv-GFP binding, at 10 µM, stronger effect = lower value.
The nature of assay [8]: inhibitors of fungal efflux pumps CDR1, CDR2, MDR1, pilot screen, validation compound set, multiplex, phenotypic (AID 588506;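 active = efflux inhibition above 0.42, the validation set average plus 4 SD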;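 note: Nile Red retained in cells so higher fluorescence means more efflux inhibition; 0 = negative control wells and 1 = enniatin B 25 µM full block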). The following applies: S. cerevisiae pump-expressing triplex, Nile Red efflux flow cytometry; at 10 µM; stronger effect = higher value; the pumps come from Candida albicans.
Assay [9] concerns the target ATP-binding cassette sub-family B member 6 (Homo sapiens) (UniProt Q9NP58). Briefly: ABCB6 transporter inhibitors, pilot screen, K562-ABCB6 cells, flow cytometry, validation set (AID 588550).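 Note: 0% = DMSO wells and 100% = benzethonium chloride 70 µM positive control.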 The settings on record: K562-ABCB6 porphyrin accumulation, 1 h, at 10 µM, stronger effect = higher value.
A short description of assay [10]: promoters of myeloid differentiation in arrested cells, primary screen, cell-based, GFP/MAC1 double positive, flow cytometry, validation set (AID 588685;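 active = differentiation response of at least 50%, scaled between solvent and reference control, from cells with both markers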;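 note: compound exposure lasts four days before antibody staining and flow analysis; 0% = DMSO wells and 100% = 5 µM fulvestrant positive control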). The settings on record: ER-HoxA9 marrow cells, stronger effect = higher value, normalized: vehicle 0, fulvestrant 100.

Calls of active or inactive are those of the source.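 Rule for the calls, unless noted: active = inhibition above the screen-wide mean plus 3 SD, about 51%; inactive = the rest.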

AP-2 complex subunit beta (Homo sapiens), sequence (P63010 whole entry, looked up, the tested form may be a part, one chain of several): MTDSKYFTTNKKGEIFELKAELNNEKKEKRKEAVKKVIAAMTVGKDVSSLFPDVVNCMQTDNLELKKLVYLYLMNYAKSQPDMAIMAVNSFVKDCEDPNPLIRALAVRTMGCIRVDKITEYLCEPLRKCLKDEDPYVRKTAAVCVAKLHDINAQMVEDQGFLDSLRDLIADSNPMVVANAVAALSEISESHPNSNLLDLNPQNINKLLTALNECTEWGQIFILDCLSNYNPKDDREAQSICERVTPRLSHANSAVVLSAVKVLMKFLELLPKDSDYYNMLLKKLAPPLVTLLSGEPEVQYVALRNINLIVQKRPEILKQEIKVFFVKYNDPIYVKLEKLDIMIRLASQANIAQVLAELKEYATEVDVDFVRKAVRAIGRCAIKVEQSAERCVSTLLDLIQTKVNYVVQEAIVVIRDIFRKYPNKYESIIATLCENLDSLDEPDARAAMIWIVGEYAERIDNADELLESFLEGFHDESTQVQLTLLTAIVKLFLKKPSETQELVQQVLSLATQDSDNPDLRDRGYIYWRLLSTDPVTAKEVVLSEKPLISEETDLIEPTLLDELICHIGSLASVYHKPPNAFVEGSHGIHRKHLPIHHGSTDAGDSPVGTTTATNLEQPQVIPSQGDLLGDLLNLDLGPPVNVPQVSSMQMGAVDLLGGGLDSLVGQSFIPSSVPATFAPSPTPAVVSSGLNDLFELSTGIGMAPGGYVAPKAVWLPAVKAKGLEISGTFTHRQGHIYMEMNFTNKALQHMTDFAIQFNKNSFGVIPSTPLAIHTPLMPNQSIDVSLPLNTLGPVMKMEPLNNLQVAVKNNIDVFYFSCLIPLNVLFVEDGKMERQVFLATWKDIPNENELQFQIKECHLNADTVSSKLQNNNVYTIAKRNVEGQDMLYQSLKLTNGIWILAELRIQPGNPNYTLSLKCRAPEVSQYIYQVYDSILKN
ATP-binding cassette sub-family B member 6 (Homo sapiens), sequence (Q9NP58 whole entry, looked up): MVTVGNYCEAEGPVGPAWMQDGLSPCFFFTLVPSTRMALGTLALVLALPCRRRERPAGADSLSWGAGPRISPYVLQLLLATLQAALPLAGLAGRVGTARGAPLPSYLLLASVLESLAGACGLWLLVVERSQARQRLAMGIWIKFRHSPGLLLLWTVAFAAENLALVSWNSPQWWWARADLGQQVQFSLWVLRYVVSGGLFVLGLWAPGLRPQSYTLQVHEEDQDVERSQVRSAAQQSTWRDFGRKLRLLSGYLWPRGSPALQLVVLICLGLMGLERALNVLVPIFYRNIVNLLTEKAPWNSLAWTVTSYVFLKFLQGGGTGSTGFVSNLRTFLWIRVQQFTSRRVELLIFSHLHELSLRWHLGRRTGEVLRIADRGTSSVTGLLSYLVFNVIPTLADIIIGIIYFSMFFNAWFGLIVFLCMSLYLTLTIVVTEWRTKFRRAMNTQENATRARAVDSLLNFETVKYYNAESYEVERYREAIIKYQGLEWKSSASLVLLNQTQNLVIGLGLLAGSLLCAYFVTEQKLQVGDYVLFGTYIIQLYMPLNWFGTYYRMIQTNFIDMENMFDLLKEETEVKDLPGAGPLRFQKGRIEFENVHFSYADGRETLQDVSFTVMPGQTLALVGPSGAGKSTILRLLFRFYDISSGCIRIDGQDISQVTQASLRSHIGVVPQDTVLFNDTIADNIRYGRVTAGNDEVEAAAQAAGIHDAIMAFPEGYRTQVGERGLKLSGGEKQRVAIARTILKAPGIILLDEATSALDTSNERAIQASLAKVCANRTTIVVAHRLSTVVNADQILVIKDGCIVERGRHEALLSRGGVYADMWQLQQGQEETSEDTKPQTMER
Beta-adrenergic receptor kinase 1 (Homo sapiens), sequence (P25098 whole entry, looked up): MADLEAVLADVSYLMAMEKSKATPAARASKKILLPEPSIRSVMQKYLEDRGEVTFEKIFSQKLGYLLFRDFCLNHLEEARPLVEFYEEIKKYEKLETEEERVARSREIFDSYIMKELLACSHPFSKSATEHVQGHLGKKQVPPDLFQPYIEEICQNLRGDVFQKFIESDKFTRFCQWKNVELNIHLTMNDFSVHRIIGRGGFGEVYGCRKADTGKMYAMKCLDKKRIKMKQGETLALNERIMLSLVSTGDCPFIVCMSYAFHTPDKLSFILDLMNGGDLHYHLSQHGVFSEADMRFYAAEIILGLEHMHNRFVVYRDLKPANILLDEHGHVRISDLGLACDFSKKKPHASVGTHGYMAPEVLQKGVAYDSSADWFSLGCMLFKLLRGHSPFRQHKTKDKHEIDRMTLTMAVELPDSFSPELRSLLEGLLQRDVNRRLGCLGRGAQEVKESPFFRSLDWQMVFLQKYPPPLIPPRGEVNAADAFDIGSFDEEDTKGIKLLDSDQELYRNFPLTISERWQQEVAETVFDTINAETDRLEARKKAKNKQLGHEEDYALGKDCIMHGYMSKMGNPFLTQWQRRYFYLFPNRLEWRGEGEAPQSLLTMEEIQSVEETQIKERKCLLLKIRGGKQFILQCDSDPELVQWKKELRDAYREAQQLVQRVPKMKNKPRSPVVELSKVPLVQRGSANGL
Integrin beta-1 (Homo sapiens) + Integrin alpha-4 (Homo sapiens), sequence (P05556 whole entry, looked up): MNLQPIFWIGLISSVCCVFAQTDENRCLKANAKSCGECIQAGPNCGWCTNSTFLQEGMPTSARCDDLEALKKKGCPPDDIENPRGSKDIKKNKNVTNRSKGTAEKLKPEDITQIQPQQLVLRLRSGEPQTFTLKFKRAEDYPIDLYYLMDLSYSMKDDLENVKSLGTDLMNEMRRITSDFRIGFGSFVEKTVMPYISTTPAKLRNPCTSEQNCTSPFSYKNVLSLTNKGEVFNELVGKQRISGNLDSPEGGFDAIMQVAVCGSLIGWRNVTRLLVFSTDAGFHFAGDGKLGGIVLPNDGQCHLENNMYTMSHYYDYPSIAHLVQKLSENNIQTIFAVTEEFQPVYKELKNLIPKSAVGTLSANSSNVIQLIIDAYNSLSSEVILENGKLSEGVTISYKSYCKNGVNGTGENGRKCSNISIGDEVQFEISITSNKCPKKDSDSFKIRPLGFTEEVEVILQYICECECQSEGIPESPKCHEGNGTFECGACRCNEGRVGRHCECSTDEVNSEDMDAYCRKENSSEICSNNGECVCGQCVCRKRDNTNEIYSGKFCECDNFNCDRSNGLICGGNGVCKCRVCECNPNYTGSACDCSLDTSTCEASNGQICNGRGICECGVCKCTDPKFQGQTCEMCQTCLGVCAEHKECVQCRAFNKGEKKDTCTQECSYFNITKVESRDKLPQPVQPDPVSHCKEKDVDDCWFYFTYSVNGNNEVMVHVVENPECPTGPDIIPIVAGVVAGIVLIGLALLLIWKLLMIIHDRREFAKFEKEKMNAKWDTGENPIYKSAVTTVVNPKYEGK
Integrin beta-1 (Homo sapiens) + Integrin alpha-4 (Homo sapiens), sequence (P13612 whole entry, looked up): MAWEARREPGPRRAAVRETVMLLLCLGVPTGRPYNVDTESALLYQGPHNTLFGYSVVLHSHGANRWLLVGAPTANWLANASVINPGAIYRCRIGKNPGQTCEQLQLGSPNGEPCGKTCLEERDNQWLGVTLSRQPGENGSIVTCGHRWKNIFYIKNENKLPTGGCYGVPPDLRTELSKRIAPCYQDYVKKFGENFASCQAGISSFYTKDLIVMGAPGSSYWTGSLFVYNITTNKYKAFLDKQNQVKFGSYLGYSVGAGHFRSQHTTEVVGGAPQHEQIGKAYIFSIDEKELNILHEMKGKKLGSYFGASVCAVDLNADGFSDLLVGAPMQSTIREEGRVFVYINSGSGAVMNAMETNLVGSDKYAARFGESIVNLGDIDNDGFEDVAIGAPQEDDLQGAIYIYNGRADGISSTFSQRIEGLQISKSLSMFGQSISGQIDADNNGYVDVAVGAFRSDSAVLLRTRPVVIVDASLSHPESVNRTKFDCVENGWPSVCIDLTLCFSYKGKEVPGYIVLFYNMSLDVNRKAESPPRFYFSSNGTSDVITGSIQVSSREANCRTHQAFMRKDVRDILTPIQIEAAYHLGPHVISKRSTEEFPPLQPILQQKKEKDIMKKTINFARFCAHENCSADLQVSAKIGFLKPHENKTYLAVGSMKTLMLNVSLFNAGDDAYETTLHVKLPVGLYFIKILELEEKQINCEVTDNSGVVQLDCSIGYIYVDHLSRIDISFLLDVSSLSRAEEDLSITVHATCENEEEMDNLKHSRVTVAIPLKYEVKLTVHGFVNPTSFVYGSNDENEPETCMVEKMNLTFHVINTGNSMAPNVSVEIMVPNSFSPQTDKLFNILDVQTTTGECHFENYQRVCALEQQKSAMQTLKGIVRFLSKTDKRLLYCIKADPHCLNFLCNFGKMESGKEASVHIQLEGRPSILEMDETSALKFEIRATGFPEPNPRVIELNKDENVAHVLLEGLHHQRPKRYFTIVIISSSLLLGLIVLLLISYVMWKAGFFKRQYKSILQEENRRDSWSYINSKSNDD

In assay [1], `Cc1ccc(OCCSc2ncccn2)c(C)c1` had a double positive events of 49.1%. The vesicle binding response in [1] is 186% (inactive). Also, the inhibition in assay [2] was 3.49% (inactive); in assay [5], -11.2% (inactive); in assay [9], 10% (inactive). In addition, the superoxide response (% of plate) in assay [3] is 114% (inactive). Moreover, in assay [4], the aptamer binding inhibition was 1% (inactive). In assay [6], the response is 12.3% (inactive). Besides, the binding (% of control) in assay [7] was 98% (inactive). Moreover, the efflux inhibition (fraction of control) in assay [8] was 0.14 (inactive). Also, the differentiation response in assay [10] was -13.1% (inactive).

Regarding `O=Cc1ccc(N2CCCCC2)cc1`, in assay [1], the double positive events was 54.6%. Also, the vesicle binding response in assay [1] is 201% (inactive). Besides, the inhibition was 10.9% (inactive) in assay [2], -10.3% (inactive) in assay [5] and 4% (inactive) in [9]. In assay [3], the superoxide response (% of plate) is 106% (inactive). Also, the aptamer binding inhibition in assay [4] is 3% (inactive). Further, the response in assay [6] was 1.25% (inactive). Besides, the binding (% of control) in assay [7] is 101% (inactive). For the same compound, the efflux inhibition (fraction of control) in assay [8] was -0.05 (inactive). Besides, in assay [10], the differentiation response is -3.43% (inactive).

In the case of `CCCCNC(=O)NS(=O)(=O)c1ccc(C)cc1`, the double positive events in [1] was 56.1%. The vesicle binding response in assay [1] is 172% (inactive). For the same compound, the inhibition is 12.8% (inactive) in assay [2], -9.7% (inactive) in assay [5] and 9% (inactive) in assay [9]. Besides, the superoxide response (% of plate) in assay [3] is 108% (inactive). In addition, the aptamer binding inhibition in assay [4] is 4% (inactive). In addition, the response in assay [6] was 8.22% (inactive). Also, the binding (% of control) in assay [7] is 99% (inactive). In addition, in [8], the efflux inhibition (fraction of control) is -0.05 (inactive). In assay [10], the differentiation response was -19.6% (inactive).

In turn, `CC(C)OC(=O)C(C)(C)Oc1ccc(C(=O)c2ccc(Cl)cc2)cc1` had a double positive events in assay [1] of 54.1%. In assay [1], the vesicle binding response was 223% (inactive). Besides, the inhibition in assay [2] was 12.8% (inactive); in [5], -5.48% (inactive); in assay [9], 7% (inactive). The superoxide response (% of plate) in assay [3] was 106% (inactive). Further, the aptamer binding inhibition in [4] was -1% (inactive). The response in [6] was 0.98% (inactive). In [7], the binding (% of control) is 103% (inactive). The efflux inhibition (fraction of control) in assay [8] is -0.09 (inactive). For the same compound, the differentiation response in assay [10] was -13.1% (inactive).

As to `CN(C)CCN(Cc1cccs1)c1ccccn1`, the double positive events in assay [1] stood at 52.7%. Besides, the vesicle binding response in [1] is 165% (inactive). Further, the inhibition in assay [2] is 13.8% (inactive); in assay [5], -17.1% (inactive); in [9], 8% (inactive). In assay [3], the superoxide response (% of plate) was 113% (inactive). Also, in [4], the aptamer binding inhibition is 2% (inactive). For the same compound, in assay [6], the response was 8.75% (inactive). The binding (% of control) in [7] was 101% (inactive). Moreover, the efflux inhibition (fraction of control) in assay [8] is 0.18 (inactive). Besides, the differentiation response in assay [10] was -21.2% (inactive).

Compound `O=C1CC(c2ccc(F)cc2)Cc2nc(NCC3CCCO3)ncc21` (centres undefined) gave a double positive events in assay [1] of 55.2%. Also, the vesicle binding response in assay [1] was 192% (inactive). Besides, the inhibition in assay [2] is 6.29% (inactive); in [5], -9.45% (inactive); in assay [9], 7% (inactive). The superoxide response (% of plate) in [3] was 99.1% (inactive). The aptamer binding inhibition in assay [4] was 3% (inactive). In addition, the response in [6] is -2.69% (inactive). For the same compound, the binding (% of control) in assay [7] is 99.8% (inactive). In [8], the efflux inhibition (fraction of control) was -0.12 (inactive). The differentiation response in assay [10] is 38.5% (inactive).

The compound `CCNC(=O)c1sc2cc(C)ccc2c1Cl` registered a double positive events in [1] of 60.2%. Further, the vesicle binding response in assay [1] was 294% (inactive). Also, the figures for the inhibition in assay [2], in assay [5] and in assay [9] were -10.5% (inactive), -9.7% (inactive) and 5% (inactive), respectively. The superoxide response (% of plate) in assay [3] was 86.4% (inactive). In addition, the aptamer binding inhibition in [4] was -2% (inactive). For the same compound, in assay [6], the response is 0.2% (inactive). The binding (% of control) in assay [7] is 99.5% (inactive). The efflux inhibition (fraction of control) in [8] is -0.16 (inactive). Besides, in [10], the differentiation response was 1.41% (inactive).

With `CC1(C)CC(CC(=O)Nc2nccs2)(c2ccccc2)CCO1` (centres undefined), the double positive events in assay [1] stood at 51.5%. The vesicle binding response in assay [1] was 182% (inactive). The inhibition in [2] is 4.42% (inactive); in [5], -9.2% (inactive); in assay [9], 8% (inactive). In addition, the superoxide response (% of plate) in assay [3] is 103% (inactive). In addition, the aptamer binding inhibition in assay [4] was -7% (inactive). In [6], the response is 5.11% (inactive). Moreover, the binding (% of control) in assay [7] is 96.4% (inactive). In addition, the efflux inhibition (fraction of control) in assay [8] was 0.18 (inactive). Besides, in assay [10], the differentiation response is 1.41% (inactive).

As to `C[C@@H]1C[C@H]2[C@@H]3C[C@H](F)C4=CC(=O)C=C[C@]4(C)[C@@]3(F)[C@@H](O)C[C@]2(C)[C@@]1(O)C(=O)CO`, the double positive events in assay [1] worked out at 55%. Moreover, the vesicle binding response in assay [1] was 206% (inactive). The inhibition in assay [2] was 2.56% (inactive); in assay [5] it was -9.58% (inactive); in assay [9] it was 9% (inactive). Moreover, the superoxide response (% of plate) in assay [3] was 92.5% (inactive). Moreover, the aptamer binding inhibition in [4] was 2% (inactive). The response in assay [6] was 10.1% (inactive). Also, the binding (% of control) in assay [7] was 103% (inactive). The efflux inhibition (fraction of control) in [8] is -0.09 (inactive). Further, the differentiation response in assay [10] is -1.82% (inactive).

Source of the values: PubChem BioAssay.
